Measurements reported in paper PMC7826789 (International Journal of Molecular Sciences, 2021).

Columns and labels:
Conditions in all cases: Compound Concentration (nM):1000
TXK = system: TXK
[1] = system: TYK2(JH1domain-catalytic)
[2] = system: TYK2(JH2domain-pseudokinase)
TYRO3 = system: TYRO3
ULK1 = system: ULK1
ULK2 = system: ULK2
ULK3 = system: ULK3
VEGFR2 = system: T1, VEGFR2
T1 construct: gene KDR

VPS34 = system: T2, VPS34
T2 construct: gene PIK3C3

VRK2 = system: VRK2
WEE1 = system: WEE1
WEE2 = system: WEE2
WNK1 = system: WNK1
WNK2 = system: WNK2
WNK3 = system: WNK3
WNK4 = system: WNK4
YANK1 = system: T3, YANK1
T3 construct: gene STK32A

YANK2 = system: T4, YANK2
T4 construct: gene STK32B

YANK3 = system: T5, YANK3
T5 construct: gene STK32C

YES = system: T6, YES
T6 construct: gene YES1
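Note: KINOMEscan scanMAX binding as percent activity remaining versus control; lower means stronger binding.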

Compound | Percent Control (TXK) [%] | Percent Control [1] [%] | Percent Control [2] [%] | Percent Control (TYRO3) [%] | Percent Control (ULK1) [%] | Percent Control (ULK2) [%] | Percent Control (ULK3) [%] | Percent Control (VEGFR2) [%] | Percent Control (VPS34) [%] | Percent Control (VRK2) [%] | Percent Control (WEE1) [%] | Percent Control (WEE2) [%] | Percent Control (WNK1) [%] | Percent Control (WNK2) [%] | Percent Control (WNK3) [%] | Percent Control (WNK4) [%] | Percent Control (YANK1) [%] | Percent Control (YANK2) [%] | Percent Control (YANK3) [%] | Percent Control (YES) [%]
NS(=O)(=O)c1ccc(N/N=C2\C(=O)Nc3ccc(Cl)cc32)cc1 [GW280670X] | 100 | 98 | 100 | 100 | 100 | 100 | 100 | 52 | 100 | 100 | 100 | 100 | 99 | 100 | 100 | 100 | 100 | 100 | 100 | 100
CN(C)c1cc2c(Nc3ccc4c(cnn4Cc4ccccc4)c3)ncnc2cn1 [GW282974X] | 89 | 100 | 100 | 100 | – | 85 | 91 | 94 | 78 | 81 | 83 | 72 | 100 | 100 | 100 | 91 | 100 | 100 | 100 | 67
CC1=C(C(=O)Nc2ccc3[nH]ncc3c2)C(c2ccc3ccccc3c2)CC(=O)N1 (stereo not drawn) [GSK270822A] | 91 | 10 | 58 | 83 | 82 | 79 | 93 | 90 | 79 | 36 | 93 | 62 | 92 | 85 | 86 | 76 | 83 | 88 | 96 | 68
C/C(Nc1ccc(S(N)(=O)=O)cc1)=C1/C(=O)Nc2ccccc21 [GW335962X] | 100 | 77 | 100 | 100 | 62 | 52 | 83 | 1.2 | 81 | 80 | 100 | 95 | 90 | 93 | 100 | 100 | 100 | 100 | 88 | 100
CCc1ccc(Oc2nccc(-c3c(-c4ccc(F)cc4)ncn3C3CCNCC3)n2)cc1 [SB-242719] | 91 | 100 | 100 | 62 | 92 | 77 | 92 | 100 | 64 | 69 | 100 | 100 | 80 | 97 | 89 | 67 | 8.8 | 13 | 32 | 78
